# Bioassay records: PubChem BioAssay, several laboratories
# In the library only some 2.6% were active in any assay of this set; here they are far more common.
# TROY NFkB inh: inhibitors of TROY-dependent NF-kB signaling | Q293 LMP1-TROYcd NF-kB luciferase reporter, 4 h | inhibition, % at 10 µM | AID 1347056 | 0.98% of 360,000 active;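 active means compounds whose plate-normalised and pattern-corrected inhibition of the luciferase reporter signal at the single screening dose is 50% or more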
# LGR2 antag: blocks bursicon-induced cAMP signaling via Drosophila LGR2 | 0.35% of 380,000 active | inhibition, % at 9.99 µM | HEK293 LGR2, CRE-luciferase, bursicon-stimulated, 4 h;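 active means drop in luminescence signal, shown as inhibition above about 50% in the replicate tests, limit read from the data, passing the limit was not always enough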;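 further: agonist challenge used bursicon conditioned medium at about half maximal strength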
# EBV LMP1 NFkB: inhibitors of Epstein-Barr LMP1-induced NF-kappaB reporter; LMP1-induced NF-kappaB luciferase reporter cells, luminescence; inhibition, % at 12.5 µM; 0.69% of 350,000 active; AID 504558; in the data active means inhibition above about 41%
# aDG glyco act: alpha-DG glycosylation activation | 0.22% of 360,000 active | Pro5-aDG cells, alpha-DG glycosylation AlphaScreen (IIH6); 0% Pro5, 100% B10-LARGE cell signal | activation, % at 10 µM;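 active means activation of at least 8% versus controls, or a plate z-score of at least 8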;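 further: Pro5 are CHO cells carrying HIG-tagged alpha-DG that lacks glycosylation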
# TWEAK Fn14 block: inhibitors of TWEAK-Fn14 interaction signaling; inhibition, % at 10 µM; TWEAK-stimulated Fn14 reporter cells, luciferase luminescence, 8 h; 2% of 360,000 active; in the data active means inhibition above about 50%
# HSP90 refold inh: inhibitors of HSP90 luciferase refolding in rabbit reticulocyte lysate | luciferase refolding luminescence, 3 h | inhibition, % at 5.6 µM | 0.91% of 290,000 active | AID 1789;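 active means inhibition above the screen-wide mean plus 3 SD, computed separately per campaign, cut at about 16% in these data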;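 further: inhibitors lower the luminescence because luciferase stays unfolded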
# Numbers stand for hits; - = inactive; . = no result shown.
SMILES,TROY NFkB inh,LGR2 antag,EBV LMP1 NFkB,aDG glyco act,TWEAK Fn14 block,HSP90 refold inh
O=C(O)C1CC=CCC1C(=O)Nc1ccc(F)c(F)c1 (stereo not drawn),-,.,-,-,-,-
Cc1ccc(Sc2ncnc3onc(C)c23)c(C)c1,-,-,-,-,-,-
CCOC(=O)N1CCN(C(=O)C2CC(=O)N(Cc3ccc(OC)cc3)C2)CC1 (stereo not drawn),.,.,-,-,72,-
O=C(O)c1cc(OCc2ccccc2)cc(OCc2ccccc2)c1,-,-,-,-,-,-
Cc1ccc2nc(NNC(=O)c3ccc(S(=O)(=O)N4CCc5ccccc5C4)cc3)sc2c1,-,-,59,-,-,-
CCC(=O)Nc1cccc(C(=O)/C=C/c2ccc(F)cc2)c1,-,-,-,-,72,-
